According to PubChem BioAssay AID504727 (Broad Institute, 2011):
Values without a mark were called inactive. Active and inactive are the calls of the source.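 How the source made its calls: active means fitted half-maximal concentration AC50 at or below ten times the highest valid tested dose, with signal falling as DNA is displaced (actives reach about 34 µM in these data); inconclusive means flat fit at moderate signal loss, or poor fit quality; inactive means the rest, including signal rising instead of falling.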

Assay: DNA intercalators displacing acridine orange, dose response, artefact control for KSHV LANA DNA-binding inhibitor project, biochemical, fluorescence polarization, cherry-picked samples, set 2 (AID 504727)
Conditions: AC50: Acridine orange-DNA displacement

Row | SMILES | AC50
1 | CCCCN(C(=O)CSc1nnc(-c2ccc(Cl)cc2)o1)c1c(N)n(CC(C)C)c(=O)[nH]c1=O | inactive
2 | O=C(CCn1c(=S)oc2ccccc21)N1CCN(c2ccc(F)cc2)CC1 | inactive
3 | O=C(O)c1ccc(-n2cccc2/C=C2/SC(=O)N(CC(=O)N3CCCC3)C2=O)cc1 | inactive
4 | Cc1cccc(COc2ccc(/C=N/NC(=O)c3nnn(-c4nonc4N)c3COc3ccc(F)cc3)cc2)c1 | inactive
5 | Cc1[nH][nH]c(=O)c1C(c1ccc(-c2ccc(Cl)c(C(=O)O)c2)o1)c1c(C)[nH][nH]c1=O | inactive
6 | Cc1cc2nc(SCCN3CCOCC3)[nH]c2cc1C | inactive
7 | CN(C)CCCNC(=O)c1ccccc1Oc1ccccc1 | inactive
8 | Cc1ccc(C(=O)O)cc1N1C(=O)c2cccc3c([N+](=O)[O-])ccc(c23)C1=O | inactive
9 | O=C(O)c1cccc(-n2cccc2/C=C2/NC(=O)N(c3ccc(Cl)cc3)C2=O)c1 | inactive
10 | Nc1ccc2nc3c(=O)n(C4CCCCC4)c(=O)[nH]c3nc2c1 | 3.19 µM (active)
11 | CN(Cc1cnc2nc(N)nc(N)c2n1)c1ccc(C(=O)NC(CCC(=O)O)C(=O)O)cc1 (stereo not drawn) | inactive
12 | O=c1c2cc(O)c(O)cc2oc2cc(O)c(C3OC(CO)C(O)C(O)C3O)c(O)c12 (stereo not drawn) | inactive
13 | Cc1noc(C)c1-c1nc(CSc2ccccc2)no1 | inactive
14 | COc1ccc(S(=O)(=O)N2CCC(C(=O)N3CCCCC3)CC2)cc1 | inactive
15 | Cc1cnc(NC(=O)Cc2c[nH]c3ccccc23)s1 | inactive
16 | CCCc1nc(SC)[nH]c(=O)c1C | inactive
17 | CCOC(=O)C1CCCN(C(=O)C2c3ccccc3Oc3ccccc32)C1 (stereo not drawn) | inactive
18 | N#CC1=C(N)Oc2ccc3ccc(O)cc3c2C1c1ccsc1 (stereo not drawn) | inactive
19 | COc1cccc(C2CC(=O)Nc3cc4c(cc32)CCC4)c1 (stereo not drawn) | inactive
20 | COc1ccc(OCC(=O)N2CCN(c3cccc(C(F)(F)F)c3)CC2)cc1 | inactive
21 | COc1ccc(/C=C/C(=O)NC(=S)Nc2ccc(S(N)(=O)=O)cc2)cc1 | inactive
22 | COC(=O)c1sc(C(F)(F)F)c(-c2ccccc2)c1S(=O)(=O)N1CCOCC1 | inactive
23 | CC(C(=O)Nc1ccccc1)N1C(=O)c2ccccc2C1=O (stereo not drawn) | inactive
24 | C=CCN1C(=O)/C(=c2\sc3nc(=O)c(Cc4ccccc4Cl)nn3c2=O)c2ccccc21 | inactive

Row | SMILES | AC50
25 | O=C(O)Cc1ccc(N=Nc2c(O)c(C(=O)O)cc3ccccc23)cc1 | inactive
26 | CN(C)CCNc1ccc2ncn3c4ccc(O)cc4c(=O)c1c23 | 8.68 µM (active)
27 | O=c1[nH][nH]cc1C=Nc1ccc(Cl)cc1Cl | inactive
28 | CCN(C(=O)COC(=O)CCCOc1ccc(Cl)cc1C)c1c(N)n(Cc2ccccc2)c(=O)[nH]c1=O | inactive
29 | CCOC(=O)CCCn1c(C)nc(=O)c(-c2ccccc2)c1C | inactive
30 | C=CCNC(=O)c1cn(CC)c2cc(N3CCN(C(=O)c4ccco4)CC3)c(F)cc2c1=O | inactive
31 | COC(=O)c1cccc(COC(=O)c2ccccc2NC(=O)c2ccco2)c1 | inactive
32 | Cc1c(C#N)c(=O)c(-[n+]2ccccc2)c([S-])n1-c1ccc(Cl)cc1 | inactive
33 | CC1CC(C)CN(C(=O)c2ccc3ncsc3c2)C1 (stereo not drawn) | inactive
34 | O=C1c2cccc3c(N4CCCCC4)ccc(c23)C(=O)N1c1cccc(O)c1 | inactive
35 | NC(=S)COc1ccccc1 | inactive
36 | CCCCCn1nc(-c2ccccc2)c2nc3ccccc3nc21 | > 35 µM
37 | O=C(O)c1ccc2c(c1)C(=O)/C(=C\c1ccco1)C2=O | inactive
38 | COc1cccc2[nH]c(C(=O)NC(C)c3ccccc3)cc12 (stereo not drawn) | inactive
39 | CC(C)CC(=O)Nc1nnc(CSCc2ccc(F)cc2)s1 | inactive
40 | COc1ccc(-c2cnc3n2CCCCC3)cc1 | inactive
41 | Cc1cccc(N2C(=O)c3cccc4c(N(C)CCO)ccc(c34)C2=O)c1 | inactive
42 | CC1Cc2ccccc2N1C(=O)CCS(=O)(=O)c1cccs1 (stereo not drawn) | inactive
43 | CNc1ccc2c3c(cccc13)C(=O)N(C)C2=O | 0.872 µM (active)
44 | CCCCN(C(=O)C(C)Oc1ccc(Br)cc1)c1c(N)n(CC(C)C)c(=O)[nH]c1=O (stereo not drawn) | inactive
45 | COc1ccc(N(CC(=O)NCc2ccc3c(c2)OCO3)C(=O)c2csnn2)cc1 | inactive
46 | COC(=O)C[n+]1cccc2ccccc21 | 8.59 µM (active)
47 | O=C(O)CCCCCn1c(SCC(=O)c2ccc(O)c(O)c2)nc2ccsc2c1=O | 23.8 µM (active)
48 | CCCCn1c(N)c(N(CCOC)C(=O)c2cc(C)oc2C)c(=O)[nH]c1=O | inactive
